AF4-AF9 inh: MLL-AF4/AF9 protein interaction inhibition. AlphaScreen, biotin-AF4 peptide binding to FLAG-AF9. AID 651704. hit rate 0.47% among 350,000. P42568. inhibition, % at 10 µM;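 active means every replicate reaching a set inhibition limit, whatever the replicate mean, cut at about 25% in these data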;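 further: 0% = plate neutral control median and 100% = total signal loss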
Casp6 inh: caspase-6 (human) enzyme inhibition. P55212. hit rate 0.53% among 350,000. inhibition, % at 12.5 µM. purified caspase-6, Z-VEID-R110 cleavage fluorescence;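 active means mean inhibition across replicates at least about 35%, with every replicate also reaching that limit, limit read from the data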;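 further: 0% = median of neutral control wells and 100% = no fluorescence left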
Target sequence (P55212 24-179 limits assumed): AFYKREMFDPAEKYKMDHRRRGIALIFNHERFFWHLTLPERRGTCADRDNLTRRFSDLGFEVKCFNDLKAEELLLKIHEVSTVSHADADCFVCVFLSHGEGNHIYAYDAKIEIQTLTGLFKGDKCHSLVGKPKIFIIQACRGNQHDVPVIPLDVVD
Target sequence (P55212 194-293 limits assumed): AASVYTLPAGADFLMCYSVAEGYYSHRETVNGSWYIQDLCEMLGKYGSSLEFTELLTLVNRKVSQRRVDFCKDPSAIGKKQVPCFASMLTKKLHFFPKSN
RAD52 anneal inh: RAD52 (human) annealing inhibition. P43351. recombinant RAD52 DNA annealing, FRET fluorescence. hit rate 0.46% among 360,000. inhibition, % at 18.7 µM;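 active means every replicate showing at least 50% inhibition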
Glyco luc inh: blocks N-linked glycosylation in D54 reporter cells; D54 ERlucT glycosylation luciferase reporter, 24 h; percent of 100 nM tunicamycin response; reporter increase, % at 12.5 µM; hit rate 0.23% among 360,000;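 active means mean luciferase reporter signal, scaled so untreated is 0 and the glycosylation-blocking control 100, at or above a set limit in every replicate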;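 further: luciferase carries N-glycosylation sites so blocking glycosylation raises the light; 0% = median of neutral control wells and 100% = median of 100 nM tunicamycin wells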
RAD54 inh: blocks human RAD54 Holliday junction branch migration | Q92698 | FAM/BHQ fluorescence | inhibition, % at 10.4 µM | hit rate 0.14% among 360,000;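 active means mean normalized replicate activity at least 40 and at least half of replicates scoring 40 or more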;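 further: 0% = median of neutral control wells and 100% = median of positive control wells; inhibitors cause a drop in the FAM fluorescence signal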
Starred values were filed as active, the others as inactive; ? = inconclusive; / = no result shown; ! = not confirmed by another sample. Most compounds without a hit are left out; they make up all but 1.2% or so of the library.

SMILES	AF4-AF9 inh	Casp6 inh	RAD52 anneal inh	Glyco luc inh	RAD54 inh
CN(C)S(=O)(=O)c1cccc(-c2csc(=Nc3ccccc3)n2CCCN2CCOCC2)c1	32*	-2	5	-5	-4
C[C@@H]1CN([C@@H](C)CO)C(=O)Cc2cc(NC(=O)NC3CCCCC3)ccc2O[C@H]1CN(C)C(=O)Nc1ccccc1	-1	3	2	/	9
C[C@@H](NC(=O)C[C@H]1CC[C@H](NC(=O)CN2CCOCC2)[C@@H](CO)O1)c1ccccc1	-1	1	7	/	-7
COc1ccc(CCNC(=O)C2CC(=O)N(c3ccc(C)cc3)C2)cc1OC (centres undefined)	-12	0	7	2	-4
Cc1cc2cc(C=C(C#N)C#N)c(Cl)nc2cc1C	-6	6	-61	38*	-6
O=C(C[C@H]1CC[C@H]2[C@@H](COC[C@@H](O)CN2S(=O)(=O)c2ccccc2)O1)NCc1ccc(-c2ccccc2)cc1	5	-3	36	/	-5
C[C@H](CO)N1C[C@H](C)[C@@H](CN(C)S(=O)(=O)c2ccc3c(c2)OCCCO3)OCc2cn(nn2)CCCC1=O	-5	47*!	-13	2	16
CC(C)(O)C#Cc1cccc(-c2nc(C(=O)NCCCN3CCOCC3)cc3c2[C@@H](CCO)N(S(=O)C(C)(C)C)C3)c1 (some centres undefined)	-4	-2	-29	/	10
COc1cc(CN2CC3(CN(C)C3)c3c([nH]c4cc(OC)ccc34)[C@@H]2CO)cc(OC)c1	18	/	54*	/	/
O=C(C1CCCC1)N1C[C@@H]2N[C@H](C1)C2c1ccc(-c2ccccc2F)cc1 (some centres undefined)	-3	2	-22	/	/
CCOC(=O)N1CCN(C(=O)Cn2nc(C)n3nc(-c4ccc(CC)cc4)cc3c2=O)CC1	-1	2	-1	1	-1
CN(C)c1ccc(/C=N/N2CCN(Cc3ccccc3Cl)CC2)cc1	31*	-3	-30	1	2
O=C(C[C@H]1C[C@H]2c3cc(NC(=O)NC4CCCC4)ccc3O[C@H]2[C@@H](CO)O1)NCc1ccccn1	-7	-4	6	/	/
Cc1onc(-c2ccc(Cl)cc2Cl)c1-c1csc(N/N=C/c2ccccc2Cl)n1	0	38*	-3	-6	/
O=C(CN(Cc1ccccc1)C(=O)CCC(=O)Nc1nccs1)NCc1ccccc1	43*	3	-12	1	/
COc1ccccc1S(=O)(=O)N[C@H]1C=C[C@H](CC(=O)NCc2cc(F)cc(F)c2)O[C@@H]1CO	-3	-3	-4	/	0
Cc1ccc(N2C(=O)c3ccccc3C2C(=O)c2ccc(O)cc2O)cc1 (centres undefined)	2	74*	-7	-3	/
CO[C@H](CN(C)S(=O)(=O)c1ccc(Cl)cc1)[C@@H](C)CN([C@@H](C)CO)S(=O)(=O)c1cccc(Cl)c1	-1	1	1	/	-2
O=C1NC(=O)C(=Cc2ccco2)S1	-8	49*	-43	0	-3
Cc1ccc(S(=O)(=O)N(C)C[C@H]2OCCCC[C@H](C)Oc3ccc(NC(=O)NC4CCCCC4)cc3C(=O)N([C@H](C)CO)C[C@@H]2C)cc1	-8	1	0	/	1
O=C(NC1CCCCC1)N[C@@H]1C=C[C@H](CC(=O)N2CCOCC2)O[C@H]1CO	-1	-7	14	/	4
COCCCNC(=O)/C(C#N)=C/c1ccc(OCC(=O)O)c(OC)c1	-1	41*	-4	3	11
C[C@@H]1CN([C@@H](C)CO)C(=O)c2cc(/C=C/c3ccccc3)cnc2O[C@H]1CN(C)Cc1ccccc1F	28*	-1	2	/	3
COc1cc(-c2noc(C)c2-c2ccc(N(C)C)nc2)cc(OC)c1OC	5	-2	-10	?	-1
CN1CCN(C2=C(NS(=O)(=O)c3ccccc3)C(=O)c3ccccc3C2=O)CC1	/	/	/	0	/
SMILES	AF4-AF9 inh	Casp6 inh	RAD52 anneal inh	Glyco luc inh	RAD54 inh
O=[N+]([O-])c1ccccc1NC(=S)N/N=C/c1ccc(O)c(O)c1	5	53*	-3	-10	/
COc1cc(/C=C2/C(=O)N(C)C(=S)N2C)ccc1OCc1cccc(F)c1	2	-5	-204	34*	-2
C[C@@H]1CN([C@@H](C)CO)C(=O)c2cc(C#CC3(O)CCCC3)cnc2O[C@@H]1CN(C)C(=O)C1CCC1	-1	-3	-1	/	-5
CO[C@@H]1CN(C)C(=O)c2cc(NC(=O)NC(C)C)ccc2OC[C@H](C)N(C(=O)CC2CC2)C[C@@H]1C	-1	-2	-11	/	3
CN(C)S(=O)(=O)c1ccc(N2CCCC2)c(C(=O)Nc2nccs2)c1	-1	3	-6	79*	3
Oc1ccc(N=Nc2ccc3ccccc3c2)cc1	26*	-2	-5	-11	-5
CC(C)c1ccc(N2C(=O)C(Cl)=C(N3CCOCC3)C2=O)cc1	38*	-3	-25	2	/
COc1cccc(-c2ccc3c(c2)[C@@H]2[C@@H](CCN2C(=O)c2ccccc2F)[C@@H](CO)N3C)c1	3	-2	69*	/	13
CN=c1sc2c(n1C)C(=O)c1ccccc1C2=O	-6	63*	-8	-13	/
Cc1ccc(OCC(=O)c2c(N)n(C)c(=O)n(C)c2=O)c([N+](=O)[O-])n1	-2	35*	-50	1	3
COc1ccc2c3c(n(C)c2c1)[C@H](CO)NCC31CN(Cc2ccc(-c3ccccn3)cc2)C1	47*	/	89*	/	/
CC(=O)Nc1ccc(CNc2ncnc3ccc(-c4c(C)noc4C)cc23)cc1	0	-1	-6	50*	3
C[C@H](CO)N1C[C@H](C)[C@@H](CN(C)C(=O)Nc2ccc(N3CCN(C)CC3)cc2)OCc2cn(nn2)CCCC1=O	10	1	66*!	/	5
COc1ccc2c3c(n(C)c2c1)[C@@H](CO)NCC31CN(CC2CC2)C1	16	5	56*	/	/
COc1ccc(S(=O)(=O)N[C@@H]2CC[C@@H](CCn3cc(-c4ccccc4F)nn3)O[C@@H]2CO)cc1	-1	1	8	/	7
Cc1ccc(NC(=O)c2cc(S(=O)(=O)NCC3CCCO3)ccc2F)cc1 (centres undefined)	-2	43*	3	1	3
C[C@@H]1CN([C@@H](C)CO)C(=O)Cc2cc(NC(=O)Cc3cn(C)c4ccccc34)ccc2O[C@H]1CN(C)Cc1ccccc1	15	1	23	/	0
CCC(CC)COC(=O)C1=C(C)NC(=O)NC1c1ccc(OC)cc1 (centres undefined)	-2	-2	0	-1	-4
Cc1c(C(=O)N2CCN(C)CC2)oc2ccc(Br)cc12	-2	2	-33	-3	6
Cc1ccc(S(=O)(=O)Nc2ccc3c(c2)CC(=O)N([C@@H](C)CO)C[C@@H](C)[C@H](CN(C)Cc2ccc(-c4ccccc4)cc2)O3)cc1	3	-1	83*	/	1
O=C(c1cccnc1)N1CC(=O)N2[C@H](C1)[C@H](c1ccc(-c3ccc(F)cc3)cc1)[C@@H]2CO	31*	-3	-4	/	/
O=C1c2c(O)cccc2Cc2cccc(O)c21	5	0	2	0	-3
O=C1c2cccnc2-c2ncccc21	/	/	/	1	4
COc1ccc(/C=N/NC(=O)c2ccccc2O)cc1Cn1cc([N+](=O)[O-])cn1	-3	1	-20	1	1

Screening data (PubChem)
